# Rows were chosen to be rich in hits. Some 3.4% of all compounds tested hit in one or more screens of this group.
# MITF inh: human MITF inhibition, primary screen. AID 1259374. AlphaScreen MITF homodimerization, bead proximity signal. actives 0.91% (n = 650,000). inhibition, % at 2.6 µM; in the data active = inhibition above about 50%;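 also: 0% = vehicle wells with protein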
# GPR151 ag: activators of human GPR151; Q8TDV0; AID 1508602; PathHunter beta-arrestin GPR151 cells, luminescence; activation, % at 11.2 µM; actives 1% (n = 650,000); in the data active = activation above about 4.9%;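 also: 0% = median of compound wells and 100% = cells with positive control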
# Target sequence (Q8TDV0 whole entry, looked up): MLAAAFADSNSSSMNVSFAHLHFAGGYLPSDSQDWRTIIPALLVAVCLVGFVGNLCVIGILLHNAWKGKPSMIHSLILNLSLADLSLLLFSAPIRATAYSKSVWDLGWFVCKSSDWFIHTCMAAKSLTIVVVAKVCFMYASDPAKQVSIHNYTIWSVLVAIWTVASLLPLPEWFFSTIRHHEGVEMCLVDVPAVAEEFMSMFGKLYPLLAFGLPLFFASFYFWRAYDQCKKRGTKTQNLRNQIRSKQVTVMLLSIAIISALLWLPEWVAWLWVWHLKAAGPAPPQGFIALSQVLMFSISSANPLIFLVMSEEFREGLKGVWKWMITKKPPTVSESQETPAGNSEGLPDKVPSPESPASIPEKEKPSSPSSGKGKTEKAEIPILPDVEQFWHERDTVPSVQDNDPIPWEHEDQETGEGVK
# TEAD-YAP block: TEAD-YAP interaction inhibition; actives 1.4% (n = 640,000); HEK-TIYL cells, TEAD-Gal4/YAP UAS-luciferase luminescence; inhibition, % at 9.12 µM; in the data active = inhibition above about 32%;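 also: 0% = median of test compound wells and 100% = reference inhibitor wells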
# FBW7 activator: activators of human E3 ligase FBW7; Q969H0; normalized activity (activation), % at 26.1 µM; actives 0.13% (n = 650,000); AlphaScreen FBW7–phospho-cyclin E peptide binding, activator screen; in the data active = normalized activity above about 1.9%;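 also: purified mutant Fbw7 with reduced substrate affinity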
# An asterisk follows results filed as active.
SMILES,MITF inh,GPR151 ag,TEAD-YAP block,FBW7 activator
Cc1nc2cc(NC(=O)c3ccc(S(=O)(=O)N(C)C4CCCCC4)cc3)ccc2s1,12,0,38*,0
COc1ccc(C(=O)N2CCN(Cc3ccc(OC)c(OC)c3)CC2)cc1,25,-2,-6,0
COc1cccc(/C=N/NC(=O)C(=O)Nc2ccc(Cl)cc2C)c1O,5,-1,1,0
CC(=O)Nc1ccc(Nc2nc(NCCCN3CCCC3=O)nc3c2ncn3C2CCCCC2)cc1,-3,-3,-11,0
O=C(Nc1ccc([N+](=O)[O-])cc1)c1cccc(S(=O)(=O)Nc2ccc(Br)cc2)c1,-1,3,4,0
O=C(O)Cc1ccc(Nc2cc(Cl)ncn2)cc1,9,-1,-1,1
O=C1/C(=C/c2cccnc2)SC(=S)N1Cc1cccnc1,25,4,33*,0
O=C(C1=C(O)C(=O)N(Cc2cccnc2)C1c1cccnc1)c1cccs1 (centres undefined),-4,-1,-2,0
Oc1cccc(-c2cnc3ccc(NC4CCOCC4)nn23)c1,9,0,33*,2.2*
Cc1csnc1NC(=O)c1c(N)nc2c(c1C(F)(F)F)OC1=C(CCC1)O2,6,1,96*,0
COc1cc(CN2CCN(Cc3cccc(C)c3)CC2)cc(OC)c1O,46,0,-6,0
CCOc1cc(/C=C2\C(=O)ON=C2c2ccccc2)ccc1OC,58*,-1,-10,0
CC(=O)Nc1ccnn1C1CCN(Cc2cccc(Oc3ccccc3)c2)CC1,-17,0,-5,0
CC1(C)CC(=O)C(C=NCc2cccc(F)c2)=C(O)C1,6,1,5,0
CC1(C)CC(N2CCCC2)=CC(=[N+]2CCCCC2)C1,20,0,70*,0
O=C1CCCC2=C1C(c1cccc(O)c1)Nc1ccc(C(=O)c3ccccc3)cc1N2 (centres undefined),15,-1,20,0
Cc1ccc(C)c(CSc2ncc(CO)n2CC(=O)NC2CCCC2)c1,7,1,7,0
CCOC(=O)c1cnn(-c2ccc3c(c2)OCCO3)c1CN1CCC[C@H]1CO,5,-1,-12,0
Cc1ccc(S(=O)(=O)Nc2ccccc2/C=N\n2cnnc2)cc1,2,0,48*,0
O=C(Oc1ccc(/C=C/c2ccncc2)cc1)c1ccncc1,-4,-7,48*,0
CCOC(=O)C(CC)/C(C)=N\NC(=O)c1ccccc1O (centres undefined),0,1,59*,-1
CCOC(=O)N1CCc2c(sc(NC(=O)CCOc3ccccc3)c2C#N)C1,-2,-1,38*,0
COC(=O)c1cccc(-n2c(C)cc(/C=C(\C#N)C(=O)Nc3ccc(OC)cc3)c2C)c1,-8,-1,53*,0
CC(C)c1ccc(NC(=O)CSc2nc(=O)n(CCCN(C)C)c3c2CCCC3)cc1,-10,-1,-11,0
COc1c(C)c2c(c(O)c1C/C=C(\C)CCC(=O)OCCN1CCOCC1)C(=O)OC2,-4,-2,48*,0
SMILES,MITF inh,GPR151 ag,TEAD-YAP block,FBW7 activator
Cc1cc(-c2ncn(-c3ccc(Nc4ncc5ccc(-c6cnn(C)c6)cc5n4)cc3)n2)ccn1,27,-3,88*,1
CC1CCN(S(=O)(=O)c2ccc(NC(=O)/C=C/c3ccc4c(c3)OCO4)cc2)CC1,13,0,44*,0
CCOc1ccc(S(=O)(=O)N2CCCc3ccccc32)c2cccnc12,-9,-1,48*,0
CCOC(=O)C(NC(=O)NCc1ccco1)(c1ccc(F)cc1)C(F)(F)F (centres undefined),-1,0,11,0
O=C1CCCC2=C1C(c1ccc(Br)cc1)Nc1ccc(C(=O)c3ccccc3)cc1N2 (centres undefined),-1,-1,51*,0
COc1ccc(-c2cc(C)cc3c2OC(CNC(=O)CC(C)C)C3)nn1 (centres undefined),11,0,-1,0
COc1ccc(/C=C/C(=O)Nc2ccccc2C)cc1OC,11,1,5,0
COc1ccc2oc(C(Cl)(Cl)Cl)cc(=O)c2c1,20,-1,50*,0
Oc1c(C(Nc2ccccn2)c2ccccc2F)ccc2cccnc12 (centres undefined),16,-1,84*,-1
COc1ccc(/C=C2\SC(=O)N(CC(=O)Nc3ccc(C)cc3)C2=O)cc1OC,12,-1,0,1
CCCCNC1CCN(c2cccc(NC(=O)c3ccccc3OC)c2)CC1,29,3,41*,0
COc1cc(C2NC(=S)NC(C)=C2C(C)=O)ccc1OC1CCCC1 (centres undefined),-18,3,-32,0
Cc1ccc(/C=C2\CC/C(=C\c3ccc(C)o3)C2=O)o1,58*,-1,9,0
Cc1c(Cl)cccc1NC(=O)c1nn2c(C(F)(F)F)cc(-c3ccc(Br)cc3)nc2c1Cl,-9,0,0,0
CN1CCN(C(c2cccs2)c2ccc3cccnc3c2O)CC1 (centres undefined),9,-1,88*,0

# Source: PubChem BioAssay
